Compound activity: PubChem, National Center for Advancing Translational Sciences (NCATS)
HEK293 tox = Cytotoxic Profiling in HEK 293 Cell Line of Diverse Libraries Using Quantitative High-Throughput Screening; HEK 293 viability, ATP luminescence (CellTiter-Glo), 48-72 h; Potency, µM (series often up to 115 µM), usual class: inhibitors; actives 6.6% (n = 94,000); further: nearly all actives have a fitted effect of over 60% in size
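HEK 293 cells seeded at 250 cells/well were exposed to compound for 48 or 72 hr at 37 degree Celsius. Viability taken as ATP content by CellTiter-Glo luminescence.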
Luciferase inh = Firefly luciferase inhibition profiling of diverse chemical library using quantitative high-throughput screening; Luciferin 4-monooxygenase (Photinus pyralis), P08659; purified P. pyralis luciferase, luminescence, biochemical; Potency, µM (series often up to 115 µM), most hits filed as inhibitors; actives 2.5% (n = 76,000); further: nearly all actives have a fitted effect of over 65% in size
Target sequence (P08659 whole entry, looked up): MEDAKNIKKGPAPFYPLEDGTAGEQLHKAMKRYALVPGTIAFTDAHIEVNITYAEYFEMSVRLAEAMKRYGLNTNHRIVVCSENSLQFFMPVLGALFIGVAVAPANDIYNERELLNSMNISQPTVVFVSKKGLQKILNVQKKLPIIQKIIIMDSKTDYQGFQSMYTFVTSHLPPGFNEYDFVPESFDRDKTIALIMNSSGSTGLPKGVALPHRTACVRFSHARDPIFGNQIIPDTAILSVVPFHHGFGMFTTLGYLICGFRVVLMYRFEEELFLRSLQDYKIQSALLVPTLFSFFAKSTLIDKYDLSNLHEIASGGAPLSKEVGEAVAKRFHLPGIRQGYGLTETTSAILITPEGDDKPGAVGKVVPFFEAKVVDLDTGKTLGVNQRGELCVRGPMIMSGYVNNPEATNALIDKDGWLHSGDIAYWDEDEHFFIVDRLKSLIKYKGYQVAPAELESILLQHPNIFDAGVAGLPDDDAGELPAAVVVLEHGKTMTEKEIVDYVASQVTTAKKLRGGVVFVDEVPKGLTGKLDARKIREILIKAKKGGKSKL
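Luminescence read by CCD imager after adding enzyme (10nM final) to wells holding compound, titrated in qHTS. Substrates 10uM each D-luciferin and ATP; buffer 50mM Tris acetate pH 7.5, 10mM Mg acetate, Tween-20, BSA.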
3T3 cytotox = Cytotoxic Profiling in NIH 3T3 Cell Line of Diverse Libraries Using Quantitative High-Throughput Screening. NIH 3T3 viability, CellTiter-Glo ATP luminescence, 48-72 h. Potency, µM (doses to about 96.7 µM), most hits filed as inhibitors. actives 4.3% (n = 94,000). AID 1345082, 2018; further: nearly all actives have a fitted effect of over 55% in size
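First NIH 3T3 cells are plated at 400 cells/well; next compound is pinned in; then plates incubate 48 or 72 hr at 37 °C; finally CellTiter-Glo is added and luminescence read after 10 min.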
hNpr1 antagonist = Natriuretic polypeptide receptor (hNpr1) antagonism - Primary qHTS. Atrial natriuretic peptide receptor 1 (Homo sapiens), P16066. HEK293 hNpr1 GloSensor cGMP, ANP-stimulated luminescence. Potency, µM (top dose mostly 46.3 µM), usual class: inhibitors. actives 1.6% (n = 76,000); calls by dose curve; further: nearly all actives have a fitted effect of over 60% in size
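HEK293 cells stably expressing human Npr1 and cGMP GloSensor pGS-40F, loaded 2 h with 2% GloSensor reagent, given compound 30 min at room temperature. Luminescence read before and 20 min after 0.1 nM hNppA.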
Each line names hits and unclear results; the compound was inactive in the other large screens; ! = not active in a repeat. Hits are enriched below; roughly 11% of the tested compounds scored in any of these assays. Unless noted, the call rests on the fitted dose curve; in most records, active means well fitted curve in the direction sought with a large enough effect; inconclusive means small, poorly fitted or top-dose-only effect, or another doubt; inactive means no such curve, though single readings can be large; an effect the other way counts as inactive or inconclusive.

O=C(C1CCCC1)N1CCC(C(=O)N2CCC(N3CCCC3=O)CC2)CC1	none (no result: Luciferase inh, hNpr1 antagonist)
COC(=O)[C@@H]1Cc2c([nH]c3ccccc23)[C@H]2C[C@@H](NCCO)C[C@@H](c3cccc(OC)c3)N21	HEK293 tox 28µM, 3T3 cytotox 28µM
COc1cccc(-c2cc3c(=O)n(CCNC(=O)COc4cccc(C)c4)ccn3n2)c1	HEK293 tox inconclusive, Luciferase inh 22.4µM, 3T3 cytotox inconclusive, hNpr1 antagonist inconclusive
O=C(Nc1ccccc1)N1CCC2(CC1)SCC(=O)N2c1ccc(Cl)cc1	HEK293 tox inconclusive, Luciferase inh 22.4µM, 3T3 cytotox inconclusive
O=C(Nc1ccc2c(N3CCCCC3)ncnc2c1)c1ccsc1	HEK293 tox inconclusive, Luciferase inh inconclusive, 3T3 cytotox inconclusive
CNc1ccc(C)cc1C(=O)N1CCC2(CCCN(C)CC2)CC1	none
CN(C)CCN(C)[C@@H]1[C@H](O)[C@H](CO)O[C@@H]1CN(Cc1ccc(Cl)cc1)Cc1cccc(Cl)c1	HEK293 tox inconclusive, 3T3 cytotox 28.2µM, hNpr1 antagonist inconclusive
C=CCOc1c(OC)ccc2c1CN(CCOC)C(=O)CCN2CC(O)Cc1ccccc1 (stereo unspecified)	HEK293 tox inconclusive (no result: Luciferase inh, hNpr1 antagonist)
O=C(c1csc(-c2cccs2)n1)N1CCC2(CCCO2)CC1	HEK293 tox inconclusive, Luciferase inh 35.5µM, 3T3 cytotox inconclusive
COc1ccccc1-c1ccc(CN2CCCCC2C(=O)NC2CC2)cc1 (stereo unspecified)	HEK293 tox 40µM, 3T3 cytotox inconclusive (no result: Luciferase inh, hNpr1 antagonist)
O=C(Nc1ccccc1)N1Cc2[nH]cnc2C[C@H]1c1nc(-c2ccccc2)no1	Luciferase inh 40µM, 3T3 cytotox inconclusive
CC(O)CNc1ccc(-c2nc(CCCc3ccccc3)no2)cn1 (stereo unspecified)	HEK293 tox inconclusive, Luciferase inh 45µM, 3T3 cytotox inconclusive
O=C([C@@H]1C[C@H](Oc2ccccc2)CN1C(=O)C1CCCC1)N1CCOCC1	none
O=C(C[C@@H]1CCNC[C@@H]1Cc1cc(-c2ccccc2)on1)NCc1cccs1	HEK293 tox 89.1µM, 3T3 cytotox inconclusive
O=C(Cc1ccc(F)cc1)NC1CCN(Cc2cccc(-c3cccs3)c2)CC1	none (no result: Luciferase inh, hNpr1 antagonist)
CC(=O)Oc1c(-c2ccc(NC(=O)C3CC3)cc2)c(-c2ccc3c(c2)OCO3)nn1-c1cccc(C)c1	HEK293 tox inconclusive, 3T3 cytotox inconclusive
O=C(c1ccc(C(F)(F)F)cc1)N1CCC(C(=O)N2CCC(N3CCCC3=O)CC2)CC1	none (no result: Luciferase inh, hNpr1 antagonist)
O=C(Nc1cccc2ccccc12)O[C@@H]1CO[C@H]2[C@@H]1OC[C@@H]2NC(=O)c1ccco1	none
Cc1noc(C)c1CC(=O)NC1CCCc2c1[nH]c1c(Cl)cccc21 (stereo unspecified)	HEK293 tox inconclusive, 3T3 cytotox 20µM
COc1ccc(S(=O)(=O)N2CCc3c(C(=O)NCCc4cccs4)cccc32)cc1	HEK293 tox 25µM, hNpr1 antagonist inconclusive
O=C1Cc2c(-c3ccccc3OCc3ccccc3)n[nH]c2CN1Cc1ccccc1	HEK293 tox 50µM, 3T3 cytotox inconclusive
COc1ccc(C(=O)Nc2ccc([C@H]3OCC(=O)N(Cc4ccc(F)cc4)[C@@H]3CO)cc2)cc1	HEK293 tox inconclusive, Luciferase inh 44.7µM
COc1ccc(-c2ccc3ncc(Nc4ccccc4F)n3n2)cc1OC	HEK293 tox 44.7µM, 3T3 cytotox 35.5µM
c1ccc(-c2nc3ccncc3[nH]2)nc1	HEK293 tox 45µM!, 3T3 cytotox inconclusive
COc1ccc(-n2cc(CN3CCCC(O)C3)c(-c3cccc(F)c3)n2)cc1 (stereo unspecified)	HEK293 tox inconclusive, Luciferase inh 28µM, 3T3 cytotox inconclusive
COCc1nc(C2CCCN(C(=O)c3ccc(OC)nc3OC)C2)no1 (stereo unspecified)	none
Cc1cnc(C2CCN(C(=O)C3CCCC3)C2)n1Cc1ccccc1 (stereo unspecified)	none
CCN(Cc1ccccc1)C(=O)CC1CCCCN(Cc2ccccc2)C1=O (stereo unspecified)	HEK293 tox inconclusive, 3T3 cytotox inconclusive
